Test results taken from PubChem BioAssay (EPA / NIEHS).
Results filed as inconclusive are left out. Some compounds were tested as several samples or in several runs, with calls that do not always agree. The source made the active and inactive calls. Rule for the calls, unless noted: active = hit-call score of the fitted dose curve at least 0.9, where 1 is the maximum; inactive = score below 0.9.

Columns and labels:
[1] = read-out: Signal transducer and activator of transcription 3 (Homo sapiens) (UniProt P40763); test: LTEA_HepaRG_STAT3: Life Technologies and Expression Analysis (LTEA) Assay for Signal transducer and activator of transcription (STAT3) using HepaRG (AID 2283529); settings: mRNA level, 48 h; actives raise or lower the signal
Summary of the method: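 STAT3 transcript quantified by qRT-PCR against three housekeeping genes (ACTB, GAPDH, POLR2A), fitted both directions relative to DMSO. HepaRG cultures exposed 48 h to eight half-log concentrations, top 100 uM, 0.5% DMSO, serum-free induction medium.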

[2] = read-out: solute carrier (SLCO1B1), SLCO1B1 (gene 10599); test: LTEA_HepaRG_SLCO1B1: Life Technologies and Expression Analysis (LTEA) Assay for solute carrier (SLCO1B1) using HepaRG (AID 2283530); settings: mRNA level, 48 h; actives raise or lower the signal
Summary of the method: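 Gain or loss of SLCO1B1 mRNA is fitted against the 0.5% DMSO vehicle in human HepaRG liver cells treated 48 h at up to 100 uM in half-log steps. Expression comes from qRT-PCR normalized to endogenous controls.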

[3] = read-out: sulfotransferase 2A1 (SULT2A1), SULT2A1 (gene 6822); test: LTEA_HepaRG_SULT2A1: Life Technologies and Expression Analysis (LTEA) Assay for sulfotransferase 2A1 (SULT2A1) using HepaRG (AID 2283531); settings: mRNA level, 48 h; actives raise or lower the signal
Summary of the method: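 Cells were plated and cultured 48 h, switched to serum-free induction medium, then dosed in duplicate for 48 h (8 concentrations, max 100 uM). RNA was isolated and SULT2A1 expression measured by qRT-PCR; gain or loss of signal fitted relative to DMSO.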

[4] = read-out: Transforming Growth Factor (TGFA), TGFA (gene 7039); test: LTEA_HepaRG_TGFA: Life Technologies and Expression Analysis (LTEA) Assay for Transforming Growth Factor (TGFA) using HepaRG (AID 2283532); settings: mRNA level, 48 h; actives raise or lower the signal
Summary of the method: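 TGFA transcript quantified by qRT-PCR (Fluidigm arrays) against three housekeeping genes, after 48 hours chemical treatment of HepaRG cells. Top concentration 100 uM with half-log dilutions, 8 points, duplicates, 0.5% DMSO.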

[5] = read-out: Transforming Growth Factor (TGFB1), TGFB1 (gene 7040); test: LTEA_HepaRG_TGFB1: Life Technologies and Expression Analysis (LTEA) Assay for Transforming Growth Factor (TGFB1) Transporter using HepaRG (AID 2283533); settings: mRNA level, 48 h; actives raise or lower the signal
Summary of the method: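 Expression change of TGFB1 in human HepaRG cells is measured after a 48 h chemical exposure, up to 100 uM in 0.5% DMSO vehicle. Curves are fitted in both directions relative to the DMSO baseline.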

TIMP1, TIMP1 (gene 7076) = test: LTEA_HepaRG_TIMP1: Life Technologies and Expression Analysis (LTEA) Assay for TIMP1 using HepaRG (AID 2283534); settings: mRNA level, 48 h; actives raise or lower the signal;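 note: TaqMan qRT-PCR signal normalized to ACTB GAPDH and POLR2A housekeeping genes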
Summary of the method: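 We dosed human liver HepaRG cultures for 48 hours with up to 100 uM test chemical and measured TIMP1 expression by qRT-PCR. Activity in either direction is fitted relative to the 0.5% DMSO vehicle.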

[6] = read-out: Tumor necrosis factor receptor 1 (TNFRSF1A), TNFRSF1A (gene 7132); test: LTEA_HepaRG_TNFRSF1A: Life Technologies and Expression Analysis (LTEA) Assay for Tumor necrosis factor receptor 1 (TNFRSF1A) using HepaRG (AID 2283535); settings: mRNA level, 48 h; actives raise or lower the signal
Summary of the method: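 Expression of TNFRSF1A in human HepaRG liver cells was measured by qRT-PCR 48 h after chemical dosing (maximum 100 uM). Bidirectional curve fitting used 0.5% DMSO as baseline.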

[7] = read-out: Thyroid Hormone Responsive (THRSP), THRSP (gene 7069); test: LTEA_HepaRG_THRSP: Life Technologies and Expression Analysis (LTEA) Assay for Thyroid Hormone Responsive (THRSP) using HepaRG (AID 2283536); settings: mRNA level, 48 h; actives raise or lower the signal
Summary of the method: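 THRSP transcript quantified by Fluidigm qRT-PCR against three housekeeping genes after 48 h chemical exposure of HepaRG cells in serum-free induction medium; eight-point half-log series, top 100 uM, 0.5% DMSO vehicle, duplicate wells.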

[8] = read-out: Cellular tumor antigen p53 (Homo sapiens) (UniProt P04637); test: LTEA_HepaRG_TP53: Life Technologies and Expression Analysis (LTEA) Assay for Tumor Protein P53 (TP53) using HepaRG (AID 2283537); settings: mRNA level, 48 h; actives raise or lower the signal
Summary of the method: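 Differentiated HepaRG cells in serum-free induction medium exposed 48 h in duplicate to 8 half-log concentrations, top 100 uM, 0.5% DMSO. TP53 mRNA by TaqMan qRT-PCR (Fluidigm), normalized to ACTB, GAPDH, POLR2A; fitted bidirectionally versus DMSO.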

[9] = read-out: UDP glucuronosyltransferase (UGT1A1), UGT1A1 (gene 54658); test: LTEA_HepaRG_UGT1A1: Life Technologies and Expression Analysis (LTEA) Assay for UDP glucuronosyltransferase (UGT1A1) using HepaRG (AID 2283538); settings: mRNA level, 48 h; actives raise or lower the signal
Summary of the method: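 Cells are plated, cultured 48 h, switched to serum-free induction medium, then dosed 48 h at eight concentrations (max 100 uM, 0.5% DMSO). RNA is isolated and UGT1A1 expression measured by qRT-PCR; changes versus DMSO are fitted in both directions.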

[10] = read-out: UDP glucuronosyltransferase (UGT1A6), UGT1A6 (gene 54578); test: LTEA_HepaRG_UGT1A6: Life Technologies and Expression Analysis (LTEA) Assay for UDP glucuronosyltransferase (UGT1A6) using HepaRG (AID 2283539); settings: mRNA level, 48 h; actives raise or lower the signal
Summary of the method: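 Endpoint is UGT1A6 transcript induction or loss in a human liver cell line, quantified by TaqMan qRT-PCR 48 h after dosing. Concentrations ran from 100 uM downward in half-log steps in 0.5% DMSO; activity was fitted in both directions versus vehicle.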

[11] = read-out: X-box binding protein 1 (XBP1), XBP1 (gene 7494); test: LTEA_HepaRG_XBP1: Life Technologies and Expression Analysis (LTEA) Assay for X-box binding protein 1 (XBP1) using HepaRG (AID 2283540); settings: mRNA level, 48 h; actives raise or lower the signal
Summary of the method: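 Human HepaRG monolayers receive test chemical for 48 h across an eight-point half-log series starting at 100 uM. XBP1 mRNA gain or loss is scored against DMSO by qRT-PCR.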

[12] = LTEA_HepaRG_LDH_cytotoxicity: Cytotoxicity Assessment in the Life Technologies and Expression Analysis (LTEA) Assay (AID 2283563; active = hit-call score of the fitted dose curve at least 0.9, where 1 is the maximum;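 for AC50: LDH activity released into spent culture medium as a marker of cell death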)
Summary of the method: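 Human HepaRG hepatic cells are treated with test chemicals for 48 h at up to 100 uM in 0.5% DMSO. Cytotoxicity is scored from medium LDH against the vehicle control.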

[13] = ATG_XTT_Cytotoxicity: Cytotoxicity Assessment in the Attagene TRANS-FACTORIAL HepG2 Assay (AID 2283584; active = hit-call score of the fitted dose curve at least 0.9, where 1 is the maximum)
Summary of the method: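 Transfect HepG2 with GAL4-UAS reporter units, dose compound, incubate 24 h, then measure viable cell number by XTT. Fit concentration response against DMSO baseline.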

[14] = TOX21_p53_BLA_p2_viability: Viability Assessment in the Tox21 HCT-116 p53 Agonism Beta-lactamase Assay, Phase 2 (AID 2283591; active = hit-call score of the fitted dose curve at least 0.9, where 1 is the maximum;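 note: compound exposure lasted 16 h at 37 °C; actives lower the ATP signal meaning cytotoxicity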)
Summary of the method: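 Cytotoxicity readout: CellTiter-Glo ATP luminescence, 30 min at room temperature, after the beta-lactamase read. Cells were HCT116 exposed 16 h at 37C to compounds pin-transferred at 217-fold dilution from DMSO stocks.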

[15] = target: Cellular tumor antigen p53 (Homo sapiens) (UniProt P04637); test: TOX21_p53_BLA_p2_ratio: Tox21 HCT-116 p53 Agonism Beta-lactamase Assay, Ratio, Phase 2 (AID 2283592; active = hit-call score of the fitted dose curve at least 0.9, where 1 is the maximum)
Sequence of Cellular tumor antigen p53 (Homo sapiens) (P04637 whole entry, looked up): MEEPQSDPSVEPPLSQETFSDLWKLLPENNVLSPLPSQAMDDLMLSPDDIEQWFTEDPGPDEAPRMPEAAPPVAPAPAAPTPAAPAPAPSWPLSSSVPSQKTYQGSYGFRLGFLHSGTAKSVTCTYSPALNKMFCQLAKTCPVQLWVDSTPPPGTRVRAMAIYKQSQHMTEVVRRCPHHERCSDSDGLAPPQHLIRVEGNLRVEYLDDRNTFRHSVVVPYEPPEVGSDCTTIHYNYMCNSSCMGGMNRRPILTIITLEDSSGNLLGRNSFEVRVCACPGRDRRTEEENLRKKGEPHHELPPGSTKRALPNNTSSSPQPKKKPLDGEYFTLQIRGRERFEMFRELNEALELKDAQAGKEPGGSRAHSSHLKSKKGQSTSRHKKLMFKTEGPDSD
Summary of the method: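 Cleaved-to-uncleaved substrate ratio (460 vs 530 nm) measured in HCT116 cells with an inducible beta-lactamase reporter linked to p53 activity. Compounds incubated 16 h at 37C before 2 h room-temperature CCF4-AM loading.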

[16] = TOX21_p53_BLA_p3_viability: Viability Assessment in the Tox21 HCT-116 p53 Agonism Beta-lactamase Assay, Phase 3 (AID 2283593; active = hit-call score of the fitted dose curve at least 0.9, where 1 is the maximum;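 note: cells exposed to compound for 16 h before reading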)
Summary of the method: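 Cellular ATP was quantified by CellTiter-Glo luminescence, read after 30 min at room temperature. Beforehand, HCT116 cells (4000/well) received compound 5 h post-seeding, 217-fold diluted from DMSO, then incubated 16 h at 37C.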

[17] = target: Cellular tumor antigen p53 (Homo sapiens) (UniProt P04637); test: TOX21_p53_BLA_p3_ratio: Tox21 HCT-116 p53 Agonism Beta-lactamase Assay, Ratio, Phase 3 (AID 2283596; active = hit-call score of the fitted dose curve at least 0.9, where 1 is the maximum)
Summary of the method: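 Cells were seeded at 4000/well, rested 5 h at 37C, then dosed with DMSO compound solutions (217-fold dilution) for 16 h. CCF4-AM substrate was loaded for 2 h at room temperature, and the 460/530 nm emission ratio was fitted for gain of signal versus DMSO.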

[18] = TOX21_p53_BLA_p4_viability: Viability Assessment in the Tox21 HCT-116 p53 Agonism Beta-lactamase Assay, Phase 4 (AID 2283597; active = hit-call score of the fitted dose curve at least 0.9, where 1 is the maximum;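 note: hits lower the luminescence signal meaning cytotoxicity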)
Summary of the method: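 Viability is taken as cellular ATP: after 16 h compound exposure of HCT116 cells and a 2 h room-temperature CCF4-AM substrate step, CellTiter-Glo reagent is added and luminescence is measured 30 min later.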

[19] = target: Cellular tumor antigen p53 (Homo sapiens) (UniProt P04637); test: TOX21_p53_BLA_p5_ratio: Tox21 HCT-116 p53 Agonism Beta-lactamase Assay, Ratio, Phase 5 (AID 2283599; active = hit-call score of the fitted dose curve at least 0.9, where 1 is the maximum)
Summary of the method: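 Beta-lactamase reporter ratio (blue 460 nm over green 530 nm, 405 nm excitation) after 2 h CCF4-AM loading, in HCT-116 cells exposed 16 h at 37 C to compounds pinned at 217-fold dilution. Increases relative to DMSO baseline scored.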

Measured: AC50

Sequence of Signal transducer and activator of transcription 3 (Homo sapiens) (P40763 whole entry, looked up): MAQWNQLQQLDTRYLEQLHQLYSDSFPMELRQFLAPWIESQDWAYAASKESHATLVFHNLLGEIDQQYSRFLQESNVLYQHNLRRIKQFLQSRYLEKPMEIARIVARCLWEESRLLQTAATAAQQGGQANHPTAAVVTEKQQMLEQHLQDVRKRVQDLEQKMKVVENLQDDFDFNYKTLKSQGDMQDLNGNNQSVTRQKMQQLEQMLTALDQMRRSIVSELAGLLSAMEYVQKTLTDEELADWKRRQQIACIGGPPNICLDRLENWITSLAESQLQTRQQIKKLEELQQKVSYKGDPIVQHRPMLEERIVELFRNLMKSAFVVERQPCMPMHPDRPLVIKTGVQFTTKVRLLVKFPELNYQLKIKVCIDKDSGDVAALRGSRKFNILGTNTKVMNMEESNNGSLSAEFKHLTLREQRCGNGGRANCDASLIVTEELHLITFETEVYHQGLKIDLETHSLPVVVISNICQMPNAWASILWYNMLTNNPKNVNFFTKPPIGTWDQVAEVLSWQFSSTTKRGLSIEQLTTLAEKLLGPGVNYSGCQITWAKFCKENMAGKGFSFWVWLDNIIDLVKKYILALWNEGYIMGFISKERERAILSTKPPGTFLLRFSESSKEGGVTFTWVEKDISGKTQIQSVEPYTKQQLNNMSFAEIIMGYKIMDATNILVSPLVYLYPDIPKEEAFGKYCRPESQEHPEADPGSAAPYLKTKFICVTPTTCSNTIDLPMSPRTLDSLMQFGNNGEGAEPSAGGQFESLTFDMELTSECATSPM

CC1=C(/C=C/C(C)=C/C=C/C(C)=C/CO)C(C)(C)CCC1
inactive: [1] | [2] | [4] | [5] | TIMP1, TIMP1 (gene 7076) | [6] | [7] | [8] | [10] | [11] | [12] | [13] | [14] | [15] | [16] | [17] | [19]
active: [3] 52.2 µM | [9] 41.5 µM | [18] 78.5 µM | [19] 86.4 µM

CC(CO)OC(C)CO (stereo not drawn) (tested in a mixture with another compound)
not listed: [5] | [14] | [15] | [16] | [17] | [18] | [19]
inactive: all other assays above

C1CCC(SSC2CCCCC2)CC1
not listed: [18]
inactive: all other assays above

Clc1cc(Cl)c(Cl)cc1Cl
not listed: [15]
inactive: all other assays above

CC1(C)NC(=O)NC1=O
inactive: all assays above

Cc1ccc(C(C)C)c(O)c1
inactive: [1] | [2] | [3] | [4] | [5] | TIMP1, TIMP1 (gene 7076) | [6] | [7] | [8] | [9] | [10] | [11] | [12] | [13] | [15] | [16] | [17] | [18] | [19]
active: [14] 66 µM | [18] 60.5 µM | [19] 73.2 µM

CN1CCCC1=O
not listed: [14]
inactive: all other assays above

COc1ccc(C)cc1N
not listed: [14] | [16]
inactive: all other assays above

CC(=O)OC/C=C(\C)CCC=C(C)C
not listed: [16]
inactive: all other assays above

COc1ccc2c(c1)c(CC(=O)O)c(C)n2C(=O)c1ccc(Cl)cc1
not listed: [5]
inactive: all other assays above

C=CCOC(=O)c1ccccc1C(=O)OCC=C
not listed: [16] | [18]
inactive: all other assays above

Nc1ccc(S(=O)(=O)c2ccc(N)cc2)cc1
active: [1] 0.767 µM
inactive: all other assays above

Nc1ccccc1N
inactive: [1] | TIMP1, TIMP1 (gene 7076) | [14] | [15] | [16] | [17] | [18] | [19]
active: [2] 69.5 µM | [3] 85.9 µM | [4] 50 µM | [5] 29.6 µM | [6] 50 µM | [7] 50 µM | [8] 50 µM | [9] 85 µM | [10] 75.8 µM | [11] 88.2 µM | [12] 68.6 µM | [17] 68.5 µM | [18] 23 µM
